Bioassay records as filed in PubChem BioAssay.
Shown are actives, neighbours in structure and some others; about 1.2% of the full set was active somewhere.
GSH bead fluor: compound fluorescence on glutathione beads, profiling panel, artefact control, biophysical, 488/530 nm, flow cytometry. 0.25% of 190,000 active. fluorescence (KMESF) at 10 µM. AID 1776, 2009. GSH beads flow cytometry, compound fluorescence 488/530 nm; stronger effect = higher value; in the data active means fluorescence above about 89;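 further: glutathione beads carrying GST-tagged Bcl family fusion proteins plus one bare bead set; values are compound well signal with DMSO vehicle wells as background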
RGS7-Gao reg: RGS7-Galphao binding modulators, primary screen, biochemical, multiplexed bead flow cytometry; Guanine nucleotide-binding protein G(o) subunit alpha (Homo sapiens), P09471; actives lie on both sides; binding response (% of control), % at 10 µM; 0.35% of 220,000 active; AID 1439, 2008; in the data active means binding response below about 49% or above about 150%; inconclusive means no clear call, values can overlap the other calls; inactive means in between;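 further: fluorescent Galphao held in activated GDP-AlF4 state binding bead-coupled RGS7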
Target sequence (P09471 whole entry, looked up): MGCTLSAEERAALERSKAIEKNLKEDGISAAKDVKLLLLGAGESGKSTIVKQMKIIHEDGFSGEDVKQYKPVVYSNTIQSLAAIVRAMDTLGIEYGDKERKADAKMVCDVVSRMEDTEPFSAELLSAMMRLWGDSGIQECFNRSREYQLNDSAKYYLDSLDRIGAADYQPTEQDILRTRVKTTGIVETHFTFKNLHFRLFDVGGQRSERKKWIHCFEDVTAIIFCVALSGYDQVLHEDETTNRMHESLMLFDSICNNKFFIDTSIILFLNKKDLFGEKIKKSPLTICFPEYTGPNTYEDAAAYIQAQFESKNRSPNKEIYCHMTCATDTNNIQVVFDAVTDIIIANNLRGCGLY
RGS8-Gao reg: RGS8-Galphao binding modulators, primary screen, biochemical, multiplexed bead flow cytometry; Guanine nucleotide-binding protein G(o) subunit alpha (Homo sapiens), P09471; actives lie on both sides; response (percent of control binding), % at 10 µM; 0.34% of 220,000 active; AID 1423, 2008; in the data active means response below about 60% or above about 140%; inactive means in between;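 further: Galphao activated as the GDP aluminium fluoride complex binding bead-coupled RGS8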
RGS16-Gao HTS: modulators of RGS16 binding to Galphao, primary screen, biochemical, human proteins, multiplexed bead flow cytometry; Regulator of G-protein signaling 16 (Homo sapiens) + Guanine nucleotide-binding protein …; bead-based flow cytometry RGS16-Galphao binding, fluorescence; actives lie on both sides; binding response (% of control), % at 10 µM; 0.38% of 220,000 active; AID 1441, 2008;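 further: Galphao activated by GDP with aluminum fluoride before binding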
RGS4-Gao reg: modulators of RGS4 binding to Galphao, primary screen, biochemical, multiplexed bead flow cytometry. actives lie on both sides. Guanine nucleotide-binding protein G(o) subunit alpha (Homo sapiens), P09471. 0.33% of 220,000 active. AID 1415, 2008. binding response (% of control), % at 10 µM; in the data active means binding response below about 49% or above about 150%; inactive means in between;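 further: fluorescent Galphao activated with aluminum fluoride binding bead-coupled RGS4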
Avidin fluor: green autofluorescence of compounds with avidin beads – biophysical, 488/530 nm, flow cytometry, artefact control, profiling panel | 0.38% of 220,000 active | fluorescence (KMESF) at 10 µM | compound fluorescence 488/530 nm; stronger effect = higher value; in the data active means fluorescence above about 47
RGS-Gao: modulators of RGS–Galpha-o binding, primary screen, biochemical, multiplexed beads, flow cytometry, RGS4/7/8/16/19; shares compounds with RGS16-Gao HTS; multiplexed bead flow cytometry; RGS4–Galpha-o binding response, % at 10 µM; 99% of 1,600 active;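 further: fluorescently labeled Galpha-o bound to GDP with aluminium fluoride binding biotinylated RGS beads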
Target sequence (P09471 whole entry, looked up): as above
Target sequence (P49798 whole entry, looked up): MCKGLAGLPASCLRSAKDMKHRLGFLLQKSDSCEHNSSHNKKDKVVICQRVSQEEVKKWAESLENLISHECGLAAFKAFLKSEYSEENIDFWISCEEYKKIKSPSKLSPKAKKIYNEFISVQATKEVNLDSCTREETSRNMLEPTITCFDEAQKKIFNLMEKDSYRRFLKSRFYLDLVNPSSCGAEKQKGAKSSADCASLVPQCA
Biotin-avidin: disruption of biotin probe capture by avidin, counter-screen for RGS protein interaction modulators, biochemical, flow cytometry, bead-based; AID 1783, 2009; streptavidin beads, fluorescein-biotin binding; inhibition, % at 10 µM; shares compounds with RGS16-Gao HTS; 1,700 tested, under 10 active;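 active means inhibition above 50%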;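 further: median green fluorescence of gated singlet beads compared with DMSO control wells; 0% = DMSO wells and 100% = complete loss of bead fluorescence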
RGS8-Gao single: RGS8-Galphao binding modulators, confirmation, biochemical, multiplexed bead flow cytometry, single concentration | bead-based flow cytometry RGS8-Galphao binding, fluorescence; actives lie on both sides | shares compounds with RGS16-Gao HTS | binding response (% of control), % at 10 µM | 3% of 1,700 active | AID 1836, 2009; in the data active means binding response below about 72% or above about 130%; inactive means in between;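 further: Galphao activated as GDP AlF4 complex before binding bead RGS8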
RGS7-Gao single: RGS7-Galphao binding modulators, confirmation, biochemical, multiplexed bead flow cytometry, single concentration; shares compounds with RGS16-Gao HTS; response (percent of control binding), % at 10 µM; 7.8% of 1,700 active; AID 1837, 2009; bead-based flow cytometry RGS7-Galphao binding; actives lie on both sides; in the data active means response below about 75% or above about 130%; inactive means in between;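 further: fluorescent Galphao activated with GDP and aluminum fluoride binding bead-coupled RGS7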
RGS16-Gao single: modulators of RGS16-Galphao protein binding, confirmation, biochemical, single concentration, multiplexed bead flow cytometry. AID 1838, 2009. 4% of 1,700 active. shares compounds with RGS16-Gao HTS. bead-based flow cytometry; actives lie on both sides. response (% of control binding), % at 10 µM; in the data active means response below about 74% or above about 130%; inactive means in between;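 further: Galphao activated as the GDP aluminium fluoride complex binding bead-coupled RGS16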
RGS4-Gao confirm: modulators of RGS4-Galphao protein binding, confirmation, biochemical, single concentration, multiplexed bead flow cytometry | 4% of 1,700 active | binding response (% of control), % at 10 µM | shares compounds with RGS16-Gao HTS | actives lie on both sides; in the data active means binding response below about 74% or above about 130%; inactive means in between
RGS19-Gao single: regulators of RGS19-Galphao binding, confirmation, biochemical, single point, multiplexed bead flow cytometry | shares compounds with RGS16-Gao HTS | bead-based flow cytometry RGS19-Galphao binding; actives lie on both sides | response (percent of control binding), % at 10 µM | 5% of 1,700 active | AID 1841, 2009; in the data active means response below about 50% or above about 160%; inactive means in between;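 further: 100% = no compound control and 0% = blank background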
* = called active by the depositor; [ ] = another dose, or the depositor's remark. Unless noted, how the calls were made is not given here.

For COC(C[C@H](O)C[C@H](O)[C@H](C)OCc1ccccc1)OC the results were RGS7-Gao reg inconclusive, RGS8-Gao reg 101, RGS16-Gao HTS 101, RGS4-Gao reg 105 and Avidin fluor 14.
`Cc1nc(C(=O)NNC(=O)c2ccc(Cl)cc2)c(C(F)(F)F)o1` gave RGS7-Gao reg inconclusive, RGS8-Gao reg 103, RGS16-Gao HTS 102, RGS4-Gao reg 100 and Avidin fluor 7.
Screening COCCNC(=O)Cn1nc(-c2ccccc2OC)ccc1=O returned GSH bead fluor 57, RGS7-Gao reg 133, RGS8-Gao reg 158*[activator], RGS16-Gao HTS 383, RGS4-Gao reg 133, Avidin fluor 5, RGS-Gao 133*, Biotin-avidin 1, RGS8-Gao single 107, RGS7-Gao single 82, RGS16-Gao single 104, RGS4-Gao confirm 91 and RGS19-Gao single 56.
`CCOc1ccc(-n2nc3c(SCCN4CCCC4)nnc(C)c3c2C)cc1` gave GSH bead fluor 12, RGS7-Gao reg 210*[activator], RGS8-Gao reg 121, RGS16-Gao HTS 202*[activator], RGS4-Gao reg 183*[activator], Avidin fluor 40, Biotin-avidin 0, RGS8-Gao single 99, RGS7-Gao single 88, RGS16-Gao single 97, RGS4-Gao confirm 91 and RGS19-Gao single 92.
`CC(C)n1nc(C(=O)OCC(=O)c2c[nH]c3ccccc23)c2ccccc2c1=O` gave GSH bead fluor 41, Biotin-avidin 0, RGS8-Gao single 91, RGS7-Gao single 81, RGS16-Gao single 84, RGS4-Gao confirm 87 and RGS19-Gao single 61.
`CCc1ccnc(NS(=O)(=O)c2ccc3c(c2)CCO3)c1` gave RGS7-Gao reg inconclusive, RGS8-Gao reg 98, RGS16-Gao HTS 97, RGS4-Gao reg 97 and Avidin fluor 6.
Screening CC(NC(=O)c1ccc2nc[nH]c2c1)c1ccccc1 (configuration not stated) returned GSH bead fluor 25, RGS7-Gao reg 109, RGS8-Gao reg 106, RGS16-Gao HTS 112, RGS4-Gao reg 103 and Avidin fluor 11.
`C=CCc1cccc(/C=N/NC(=O)c2ccccc2Br)c1O` gave GSH bead fluor 15, RGS7-Gao reg 25*, RGS8-Gao reg 31*, RGS16-Gao HTS 23*, RGS4-Gao reg 34*, Avidin fluor 2, Biotin-avidin -1, RGS8-Gao single 101, RGS7-Gao single 95, RGS16-Gao single 97, RGS4-Gao confirm 100 and RGS19-Gao single 82.
Screening N#CC1CCN(c2ncccc2[N+](=O)[O-])CC1 returned RGS7-Gao reg inconclusive, RGS8-Gao reg 106, RGS16-Gao HTS 175, RGS4-Gao reg 282*[activator], Avidin fluor 13, Biotin-avidin 1, RGS8-Gao single 98, RGS7-Gao single 99, RGS16-Gao single 98, RGS4-Gao confirm 100 and RGS19-Gao single 92.
OCCC1CN(Cc2nc3c(s2)CCCC3)CCN1CCc1ccccc1 (configuration not stated) was read as GSH bead fluor 17, RGS7-Gao reg 103, RGS8-Gao reg 99, RGS16-Gao HTS 101, RGS4-Gao reg 99 and Avidin fluor 5.
CCN(CC)c1ccc(N=Cc2ccc([N+](=O)[O-])o2)cc1 was read as GSH bead fluor 8, RGS7-Gao reg 56, RGS8-Gao reg 71, RGS16-Gao HTS 20*, RGS4-Gao reg 69, Avidin fluor 2, RGS-Gao 69*, Biotin-avidin -1, RGS8-Gao single 93, RGS7-Gao single 76, RGS16-Gao single 91, RGS4-Gao confirm 85 and RGS19-Gao single 86.
`CSc1ccccc1NC(=O)C1C2CCC(C2)C1C(=O)O` (configuration not stated) gave GSH bead fluor 14, RGS7-Gao reg 33*, RGS8-Gao reg 40*, RGS16-Gao HTS 21*, RGS4-Gao reg 24*, Avidin fluor 1, Biotin-avidin 2, RGS8-Gao single 100, RGS7-Gao single 100, RGS16-Gao single 102, RGS4-Gao confirm 101 and RGS19-Gao single 115.
Screening C/C(=N/NC(=O)c1cc(-c2ccc(Cl)s2)[nH]n1)c1ccco1 returned RGS7-Gao reg inconclusive, RGS8-Gao reg 100, RGS16-Gao HTS 100, RGS4-Gao reg 95 and Avidin fluor 8.
